Hits are enriched below; roughly 15% of the tested compounds scored in any of these assays.
Pf growth 48h – Primary qHTS for delayed death inhibitors of the malarial parasite plastid, 48 hour incubation; P. falciparum luciferase growth in erythrocytes, 48 h; Potency, µM (doses to about 28.7 µM), without a hit: at the top dose activity change, negative = inhibition, most hits filed as inhibitors; hit rate 5.9% among 310,000; AID 504832, 2011; further: potency means the concentration at half of the fitted maximal effect; on the % scale 0 is the no-effect control and ±100 the full control effect
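Growth was read as firefly luciferase luminescence after a 48 h, 37 C, 5% CO2 exposure of compounds to reporter-bearing P. falciparum cultures (0.1% parasitemia, 2% hematocrit final) in Albumax-supplemented RPMI 1640.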
Sm TGR block – qHTS Assay for the Inhibitors of Schistosoma Mansoni Peroxiredoxins | Potency, µM (doses to about 114 µM), for inactives: top-dose activity change, negative = inhibition, hits mostly inhibitors | AID 485364, 2010 | purified TGR, DTNB reduction, TNB absorbance 405 nm | hit rate 3% among 360,000; further: potency means the concentration at half of the fitted maximal effect; on the % scale 0 is the no-effect control and ±100 the full control effect; nearly all actives have a fitted effect of over 60% in size
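First, TGR (20 nM dispensed) and NADPH were mixed with compound. Second, a 15 min room-temperature incubation followed. Third, further NADPH and then DTNB were added to start the reaction. Finally, TNB absorbance was monitored kinetically.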
Pf growth 96h – Primary qHTS for delayed death inhibitors of the malarial parasite plastid, 96 hour incubation; hit rate 6.9% among 320,000; Potency, µM (doses to about 28.7 µM), for the others: at the highest dose activity change, negative = inhibition, hits mostly inhibitors; P. falciparum luciferase reporter growth, 96 h; further: potency means the concentration at half of the fitted maximal effect; on the % scale 0 is the no-effect control and ±100 the full control effect
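Delayed-death screen, second-generation endpoint: infected erythrocytes, 2% hematocrit, 0.05% parasitemia final; 96 hours at 37 C, 5% CO2; luciferase detection reagent; luminescence decrease equals reduced growth.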
SARS PLP yeast – qHTS of Yeast-based Assay for SARS-CoV PLP; S. cerevisiae expressing SARS-CoV PLpro, growth rescue; Potency, µM (doses to about 32.9 µM), inactives show at the top dose activity, positive = growth rescue, most hits filed as activators; hit rate 0.19% among 330,000; AID 485353, 2010; calls by dose curve; further: potency means the concentration at half of the fitted maximal effect; 0% is about no effect; nearly all actives have a fitted effect of over 55% in size
HCMV inh – qHTS Assay for inhibitors of the human cytomegalovirus (HCMV); HFF cells, HCMV-luciferase reporter, 72 h; stronger effect = lower value; activity change, negative = inhibition, % at 57.5 µM; hit rate 4.5% among 410,000; AID 1259415, 2018; in the data active means activity change below about -60%; inconclusive means no clear call, values can overlap the other calls; inactive means above about -39%; further: on the % scale 0 is the no-effect control and ±100 the full control effect
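Screen run at 2 compound doses on HFFs infected with reporter HCMV, MOI 1 PFU/cell. Luciferase activity from cell lysates at 72 h post infection gave inhibition relative to buffer-only and Salinomycin wells.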
HCV inhibitor – qHTS Assay for Inhibitors of Hepatitis C Virus (HCV). Huh7.5.1 HCVcc-Cre infection, luciferase reporter, 44 h. hit rate 3.4% among 340,000. Potency, µM (top dose mostly 41.8 µM), for the others: at the top dose activity change, negative = inhibition, actives largely listed as inhibitors; further: potency means the concentration at half of the fitted maximal effect; on the % scale 0 is the no-effect control and ±100 the full control effect
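Whole-lifecycle infectious HCVcc-Cre system; cells 1,000/well, compound then virus (~0.5 moi) added 4 h after plating, 44 h culture. Luciferase read 15 sec following 15 min substrate incubation, room temp.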
* hit, by the source's call; ? = inconclusive; · = no result shown; [ ] = dose if it differs, or a comment. Unless noted, the call rests on the fitted dose curve; in most records, active means well fitted curve in the direction sought with a large enough effect; inconclusive means small, poorly fitted or top-dose-only effect, or another doubt; inactive means no such curve, though single readings can be large; an effect the other way counts as inactive or inconclusive.

SMILES	Pf growth 48h	Sm TGR block	Pf growth 96h	SARS PLP yeast	HCMV inh	HCV inhibitor
O=C(C1CCN(S(=O)(=O)c2cccnc2)CC1)N1CCN(c2ccccc2Cl)CC1	?	-12.0%	-9.5%	·	-2.1	-4.5%
Cc1cccc(N2CC34C=CC(O3)C(C(=O)O)C4C2=O)c1 (configuration not stated)	27.9%	4.3%	13.4%	-1.8%	-23.6	6.4%
O=C1c2ccccc2C(=O)N1CCCCSc1nnc2ccccn12	13.1µM*	-0.8%	?	0.6%	-14.7	8.9%
CN(C)CCCN(C(=O)c1ccc(S(=O)(=O)N2CCc3ccccc32)cc1)c1nc2ccc(F)cc2s1	?	8.6%	?	4.7%	7.6	-28.1%
O=C(NCC1CCCO1)c1sc2ccccc2c1Cl (configuration not stated)	186.6%	7.0%	?	-5.6%	59.2	1.4%
C(=N\NC1=Nc2cccc3cccc1c23)/c1ccccn1	?	8.3%	?	-3.3%	-79.9*	2.82µM*
CC(C)(C)c1ccc(CN2CCN([C@H](c3ccccc3)c3ccc(Cl)cc3)CC2)cc1	16.9µM*	·	7.57µM*	·	·	·
CCCCn1c(=O)c(C(=O)NCc2ccco2)c(O)c2ccccc21	?	1.4%	43.5%	1.0%	-32.7	14.1µM*
O=c1cc(-c2ccc(O)cc2)oc2c1ccc1ccccc12	32.5%	-4.4%	?	5.0%	-13.3	-26.4%
C(=NNc1ccc2ccccc2n1)c1ccccn1	·	·	·	·	-100.9*	·
Cc1cc(=O)n2nc(N3CCCC(C(=O)NCCCN4CC(C)CC(C)C4)C3)sc2n1 (configuration not stated)	6.7%	-8.0%	?	0.7%	?	14.5%
O=[N+]([O-])c1cc(CN2CCCC2)c2cccnc2c1O	9.28µM*	-28.7%	?	?	·	10.9%
Oc1ccc2cc(Br)ccc2c1CN1CCCC1	?	31.6µM*	4.65µM*	-3.3%	-10.5	-6.2%
FC(F)Sc1ccc(NC(=S)NCc2ccccc2)cc1	0.0%	4.1%	-4.4%	-14.5%	-88.2*	?
S=c1[nH]nc(-c2cc(-c3ccco3)[nH]n2)n1-c1ccccc1Cl	0.3%	39.8µM*	-19.4%	-9.5%	22.3	-13.6%
CC(C)(C)NC(=S)N1CCC(C(=O)c2ccc(Cl)cc2)CC1	-13.9%	?	3.29µM*	2.8%	41.8	?
CCN(CC)CCNc1nc2cc(OC)c(OC)cc2c2nc(-c3ccccc3)nn12	1.04µM*	-5.4%	?	-0.4%	-12.9	-2.5%
Oc1[nH]c2c(Cl)cc(Cl)cc2c1N=NC(=S)NCC1CCCO1 (configuration not stated)	1.85µM*	-4.2%	6.57µM*	8.8%	-68.1*	?
O=C(CCC(=O)c1cccs1)NNC(=O)c1ccccc1O	10.0%	11.2µM*	-8.4%	9.8%	2.2	16.7%
O=C(CN1CCOCCOCCOCCOCC1)Nc1ccccc1	28.4%	-3.2%	350.2%	-5.3%	0.0	3.1%
Cc1ncc(COCc2ccccc2)c(CO)c1OCc1ccccc1	·	·	·	·	?	-18.9%
CC(=O)c1cccc(NC(=O)c2cnn(-c3cccc(C)c3)c2-n2cccc2)c1	·	6.7%	·	·	?	·
COc1cccc(-c2nnc(SCC(=O)N3CCOCC3)o2)c1	46.9%	0.0%	11.7µM*	-1.4%	35.4	-5.7%
c1cnc2c(c1)ncc1cscc12	0.5%	-2.3%	0.0%	6.4%	-22.1	4.2%
Cc1ccc(S(=O)(=O)N2CCCCC2)cc1C(=O)NCCCN1CCOCC1	-21.3%	28.3%	18.0%	1.0%	14.0	17.9%
SMILES	Pf growth 48h	Sm TGR block	Pf growth 96h	SARS PLP yeast	HCMV inh	HCV inhibitor
Cc1cccc(NC(=O)Cc2coc3ccc4ccccc4c23)n1	?	3.8%	·	-23.8%	-69.8*	?
Cc1c(Br)c(C(=O)NNC(=O)c2ccc(C(C)(C)C)cc2)nn1C	24.1%	15.0%	31.7%	2.3%	-61.4*	-11.2%
O=C(CSc1ncc(-c2ccc(F)cc2)n1Cc1ccco1)Nc1nccs1	·	4.0%	·	1.7%	-18.8	-4.5%
CCOCCCNC(=S)Nc1ccc(S(N)(=O)=O)cc1	2.1%	?	12.7%	11.8%	3.1	16.1%
Cc1cccnc1NC(=S)NCc1ccco1	38.7%[5.75 µM]	?	?	-0.3%	-18.8	-10.9%
Cc1ccc(C(=O)OCC(=O)Nc2nc(-c3ccccc3)cs2)cc1NC(=O)c1ccco1	29.7%	·	-2.2%	15.2%	-26.0	11.2µM*
CCN(C(=O)COC(=O)c1ccccc1Nc1ccccc1)c1c(N)n(Cc2ccccc2)c(=O)[nH]c1=O	·	·	·	·	-1.7	?
CCOc1ccc(OCCCCNCCN)cc1	·	2.5%	?	2.4%	·	·
COc1cc2sc3ccc(C#CC4(O)CCCCC4)cc3c(=O)c2cc1OC	·	·	·	·	49.3	?
O=C(N/N=C/c1sc(=O)n(Cc2ccc(Br)cc2)c1Cl)c1ccco1	3.7µM*	44.7µM*	2.62µM*	-6.9%	-92.1*	?
CC(C)COc1ccc(C(=O)NCc2ccco2)cc1	11.7µM*	?	·	-1.9%	-5.7	?
CC(NC(=S)Nc1ccc(F)cc1)c1ccccc1 (configuration not stated)	125.3%	-15.7%	?	0.0%	?	-16.2%
CC(Cc1ccccc1Sc1ccc(O)cc1)N(C)C (configuration not stated)	13.1µM*	0.0%	·	0.2%	·	?
O=c1cc(CO)oc(CN2CCN(c3cccc(C(F)(F)F)c3)CC2)c1O	-12.4%	-8.9%	·	13.3%	39.1	6.9%
O=C(O)c1cccc(-n2c(/C=C/c3ccc([N+](=O)[O-])cc3)nc3ccccc3c2=O)c1	?	3.4%	?	-0.8%	-62.2*	11.6%
COc1ccc(C)cc1S(=O)(=O)N1CCOCC1	16.2%	-2.5%	36.2%	0.1%	-13.8	8.1%
CCCC1=Nc2cc(C(=O)NCCOC)ccc2Sc2ccccc21	·	0.7%	·	·	-96.7*	·
CC(=O)N1c2ccc(S(=O)(=O)NCCC(=O)Nc3ccc(C)c(Cl)c3)cc2CC1C (configuration not stated)	7.6%	-2.0%	-32.0%	-3.3%	-22.1	-16.7%

Compound activity as filed in PubChem BioAssay.
